Data published in ChEMBL document CHEMBL3988442, “University of Dundee, Small-Polar-MMV Screening Library” (2021).
In all, about 66,000 compounds went through this assay and about 960 (1.5%) showed an effect of 50% or more. The list comes from a sample in which strong results are over-represented; it also holds similar structures and randomly drawn compounds.

System: Trypanosoma brucei
Experiment: Trypanosoma brucei 72 hour study
Assay type: functional, organism-based
Parameters: scale not given: in the data most compounds retested in dose-response had high values

CC(=O)N1CCC(Nc2cc(F)ccc2OCC2CCCO2)CC1 (centres undefined)
Percent Effect (10 µM): -21.13%

COCC1CN(Cc2ccc(C)s2)Cc2nnn(C)c21.O=C(O)C(F)(F)F (centres undefined)
Percent Effect (30.3 µM, […]): -30.47%

O=C1C(NCc2nnc3n2CCCC3)CCN1c1ccccc1F (centres undefined)
Percent Effect (10 µM): 0.3109%

CN1[C@@H](C(=O)NCC2CC2)C[C@H]2CN(Cc3cccc(C#N)c3)C[C@H]21.O=C(O)C(F)(F)F.O=C(O)C(F)(F)F
Percent Effect (30.3 µM, […]): -35.21%

CCN(C)c1ncnc2c1CCN(Cc1ccncc1)CC2.O=C(O)C(F)(F)F.O=C(O)C(F)(F)F.O=C(O)C(F)(F)F
Percent Effect (30 µM, 30.03 µM): 14.6%

CC1c2ncc(COc3cccnc3)n2CCN1Cc1ccco1 (centres undefined)
Percent Effect (30.3 µM, […]): -3.756%

CC(C)C1SCC(=O)Nc2c1cnn2-c1ccc(Cl)cc1 (centres undefined)
Percent Effect (30 µM, 30.03 µM): 16.61%

CC(C)N(C)S(=O)(=O)c1ccc2c(c1)CCN(C(=O)c1cscn1)C2
Percent Effect (30 µM, 30.03 µM): -38.59%

CN1CC[C@H](N(C)Cc2ccccc2)C[C@H](O)C1
Percent Effect (30.3 µM, […]): -4.232%

CN1CC[C@H](N(Cc2ccccc2)CC2CC2)C[C@H](O)C1
Percent Effect (30.3 µM, […]): 2.753%

CN1CC[C@H](N(Cc2ccccc2)Cc2ccccc2)C[C@H](O)C1
Percent Effect (30.3 µM, […]): 67.88%

O=C(O)C(F)(F)F.O=C(c1ccsc1)N1CCO[C@@H]2CN(Cc3ccco3)CC[C@@H]2C1
Percent Effect (30.3 µM, […]): -78.45%

CNC(=O)CN1CCOCC12CCN(CCc1ccccc1)CC2.O=C(O)C(F)(F)F.O=C(O)C(F)(F)F
Percent Effect (30 µM, 30.03 µM): 40.27%

CC(C)(C)C(NCC(=O)N1CCNC(=O)C1)c1ccccc1 (centres undefined)
Percent Effect (30 µM, 30.03 µM): -32.1%

CCc1nc(NS(=O)(=O)c2ccc(C)cc2Cl)no1
Percent Effect (30 µM, 30.03 µM): 33.48%

CCc1nc(NS(=O)(=O)c2cc(C)c(F)cc2Cl)no1
Percent Effect (30.3 µM, […]): 54.01%

CCc1nc(NS(=O)(=O)c2ccc(F)cc2Cl)no1
Percent Effect (30.3 µM, […]): -4.749%

CN(C)C(=O)c1cnc2n1CCN(Cc1ccc3c(c1)OCO3)C2.O=C(O)C(F)(F)F
Percent Effect (30.3 µM, […]): -102%

CC(O)CN1CCC(CNCc2ccccc2OC(F)(F)F)CC1 (centres undefined)
Percent Effect (30 µM, 30.03 µM): -22.34%

CC(O)CN1CCC(CNCc2cccc(OC(F)(F)F)c2)CC1 (centres undefined)
Percent Effect (10 µM): 16.76%

CC(O)CN1CCC(CNCc2cccc(Cl)c2)CC1 (centres undefined)
Percent Effect (30.3 µM, […]): 36.81%

CC(O)CN1CCC(CNCc2ccc(OC(F)(F)F)cc2)CC1 (centres undefined)
Percent Effect (10 µM): 63.69%

CC(O)CN1CCC(CNCc2cccc(Br)c2)CC1 (centres undefined)
Percent Effect (30 µM, 30.03 µM): -7.469%

CC(O)CN1CCC(CNCc2cccc(C(F)(F)F)c2)CC1 (centres undefined)
Percent Effect (30.3 µM, […]): 86.87%

CN1CCC(NC(=O)Cc2csc(C(C)(C)C)n2)CC1
Percent Effect (30.3 µM, […]): 4.768%

O=C(c1cc(-c2ccn(CC3CC3)n2)n2ccccc12)N1CCCO1
Percent Effect (30.3 µM, […]): -0.5665%

CCOc1cc([C@@H]2N[C@H](c3nccs3)Cc3ccsc32)ccc1OC
Percent Effect (30.3 µM, […]): 9.707%

O=C(C1CCC1)N1CCC2(CCCN2CC2CC2)CC1.O=C(O)C(F)(F)F
Percent Effect (30.3 µM, […]): -53.73%

O=C(NCC1CCCO1)N1CCN(Cc2ccc3c(c2)CCO3)CC1 (centres undefined)
Percent Effect (30.3 µM, […]): 17.02%

CC1(C)CNC(=O)c2nc(-c3n[nH]c(=O)[nH]3)[nH]c2C1
Percent Effect (30 µM, 30.03 µM): -63.36%

Cc1ccc(N2CCC(c3[nH]ncc3Cc3ccccc3)CC2)nn1
Percent Effect (30 µM, 30.03 µM): 58.22%

Cc1nc[nH]c1CN1CCN(C(=O)CCC(F)(F)F)[C@H]2CS(=O)(=O)C[C@H]21
Percent Effect (30 µM, 30.03 µM): 50.6%

CN(C)C(=O)COC[C@]12COC[C@H]1CN(Cc1ccco1)C2.O=C(O)C(F)(F)F
Percent Effect (30.3 µM, […]): -53.67%

O=C(c1cc(Cl)c[nH]1)N1CCCC(c2cc(C(F)(F)F)[nH]n2)C1 (centres undefined)
Percent Effect (30.3 µM, […]): 80.28%

CO[C@H]1CN(C(C)C)C[C@@H]1NC(=O)Nc1cccc(SC)c1
Percent Effect (30 µM, 30.03 µM): -47.34%

CN1CCCC[C@@H]2[C@H]1[C@@H](c1ccccc1)CCN2C(=O)c1ccncc1
Percent Effect (30.3 µM, […]): 2.626%

CCC[C@@H]1CN(Cc2cc(C#N)n(C)c2C)C[C@H]1NS(C)(=O)=O
Percent Effect (30 µM, 30.03 µM): 0.9985%

COC1CN(C(=O)CC(C)(C)C)CCC(=O)N(C)c2ccccc21 (centres undefined)
Percent Effect (30.3 µM, […]): -11.06%

Cl.O=C(Nc1cccc(F)c1)C1=NOC2(CCNCC2)C1
Percent Effect (30.3 µM, […]): -7.13%

CNC(=O)c1ccc(C2CCCN(C(=O)c3sc(C)nc3C)C2)nc1 (centres undefined)
Percent Effect (30.3 µM, […]): -1.908%

CN(C)CC1(O)CCN(C(=O)Cc2ccc(Cl)c(Cl)c2)C1 (centres undefined)
Percent Effect (30 µM, 30.03 µM): -2.195%

CCCNC(=O)c1nn(CC)cc1NC(=O)c1cn(C)nc1C
Percent Effect (30.3 µM, […]): 26.24%

COc1cccc(N2Cc3nc(=O)n(C(C)C)n3C2=O)c1
Percent Effect (30 µM, 30.03 µM): -40.88%

COc1cccc(Nc2nc(C3CCCNC3)c3ccccn23)c1.Cl (centres undefined)
Percent Effect (30.3 µM, […]): -1.342%

CC(C)C1CN(c2cccc(C#N)n2)CCCN1CC1CC1 (centres undefined)
Percent Effect (30.3 µM, […]): -2.966%

COc1ccc(F)cc1-c1ccccc1CC1CNCCNC1=O.Cl (centres undefined)
Percent Effect (30.3 µM, […]): -18.15%

O=C1NCC2(CCCN(Cc3ccc(F)cc3)C2)Oc2ccccc21 (centres undefined)
Percent Effect (30.3 µM, […]): 13.09%

COc1ccc(C(=O)C2CCCN(c3cc(OC)ncn3)C2)c(C)c1 (centres undefined)
Percent Effect (30.3 µM, […]): 25.96%

O=C(Nc1nccs1)NC1CCN(Cc2ccccc2)C1 (centres undefined)
Percent Effect (30 µM, 30.03 µM): -14.85%

Nc1nccnc1C(=O)NC1CCN(Cc2ccccc2)C1 (centres undefined)
Percent Effect (30 µM, 30.03 µM): 52.39%

Nc1nccnc1C(=O)NC1CCCN(Cc2c(F)cccc2F)C1 (centres undefined)
Percent Effect (30 µM, 30.03 µM): -36.01%

c1ccc(N2CCC(OCC3CCCCO3)CC2)nc1 (centres undefined)
Percent Effect (30.3 µM, […]): -91.25%

COc1cc(CNCCn2ccnc2)cc2c1OCO2.Cl
Percent Effect (30.3 µM, […]): 6.439%

COc1cc(CNCc2ccc(C(C)O)cc2)cc2c1OCO2 (centres undefined)
Percent Effect (30 µM, 30.03 µM): 8.941%

COc1cc(CNCC(O)c2ccccc2)cc2c1OCO2.Cl (centres undefined)
Percent Effect (30.3 µM, […]): 51.8%

Cc1cccc(COc2ccc(C(C)NS(N)(=O)=O)cc2)c1 (centres undefined)
Percent Effect (30 µM, 30.03 µM): 4.364%

Cc1cccc(COc2ccc(C(C)N)cc2)c1.Cl (centres undefined)
Percent Effect (30 µM, 30.03 µM): 102.3%

Cc1cccc(COc2ccc(C(C)NC(=O)CNC(N)=O)cc2)c1 (centres undefined)
Percent Effect (30 µM, 30.03 µM): 6.871%

CN1CC[C@H]2OCC[C@@H](C(=O)NCc3ccco3)[C@@H]2C1.O=C(O)C(F)(F)F
Percent Effect (30 µM, 30.03 µM): -30.69%
